Mito fusion act: qHTS Assay for Small Molecule Inhibitors of Mitochondrial Division or Activators of Mitochondrial Fusion | S. cerevisiae fusion-defective mutant growth rescue, CellTiterGlo 48 h | Potency, µM (highest dose often 46.1 µM), without a hit: top-dose growth rescue (activation), most hits filed as activators | 320,000 compounds, 0.23% hits | AID 485298, 2010; note: potency is the fitted concentration of half-maximal effect; % of control where 0% means no effect; nearly all actives have a fitted effect of over 45% in size
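Read-out: ATP-based luminescence (CellTiterGlo, 10 min ambient) reporting growth of fusion-defective ts yeast after 48 hours at 37C on glycerol/ethanol YPEG medium in the presence of compound.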
ClpP mod: qHTS Assay for Activators of ClpP | ATP-dependent Clp protease proteolytic subunit (Bacillus subtilis (strain 168)), P80244 | purified B. subtilis ClpP, FRET peptide cleavage, 20 min | Potency, µM (top dose mostly 57.5 µM), inactives show at the top dose activity change, negative = active | 340,000 compounds, 1.9% hits; active = well fitted falling curve with a large enough effect; inconclusive = small, poorly fitted or top-dose-only effect; inactive = no such curve, though single readings can be large or run the other way; note: potency is the fitted concentration of half-maximal effect; the source files actives as falling curves though it sought activators and does not explain the sign; nearly all actives have a fitted effect of over 65% in size
Target sequence (P80244 whole entry, looked up): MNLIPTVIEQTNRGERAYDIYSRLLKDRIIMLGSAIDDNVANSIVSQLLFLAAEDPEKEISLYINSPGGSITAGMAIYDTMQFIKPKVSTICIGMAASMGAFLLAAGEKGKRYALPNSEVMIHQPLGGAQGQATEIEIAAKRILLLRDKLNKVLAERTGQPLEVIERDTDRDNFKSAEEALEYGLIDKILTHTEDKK
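Buffer: 100 mM Tris/HCl pH8, 100 mM KCl, 0.05% low protease BSA, 2.5% glycerol, 0.01% Tween-20. ClpP 10 microg/mL final; 20 min RT; delta FRET normalized to ADEP and DMSO controls.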
Glioma ERSR ind: qHTS for Inducers of the Endoplasmic Reticulum Stress Response (ERSR) in Human Glioma: qHTS; U87-MG GRP78 promoter luciferase reporter, 16 h; Potency, µM, without a hit: at the top dose activation, usual class: activators; 420,000 compounds, 0.02% hits; note: potency is the fitted concentration of half-maximal effect; series mostly up to about 76 µM; % of control where 0% means no effect; nearly all actives have a fitted effect of over 35% in size
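Stably transfected U87-MG human glioma cells carrying a GRP78-based luminescent sensor were seeded at 1000 cells/well, pin-dosed with compounds and incubated 16 h. Luciferase reagent was then added, and end-point luminescence was read after 10 min at room temperature.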
TCR activator: Activators of T cell receptors: qHTS campaign; primary human leukocytes, anti-CD3, IL-2 HTRF, 48 h; Potency, µM (series often up to 9.22 µM), inactives show at the highest dose activation of IL-2 secretion, usual class: activators; 330,000 tested, under 10 active; AID 504894, 2011; note: % of control where 0% means no effect
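Human primary leukocytes + a-CD3 beads + cpd, 48 hr; IL-2 in supernatant by HTRF (ex 320nm / em 665nm). No co-stimulatory signal supplied.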
MBNL1 CUG block: qHTS Assay for Inhibitors of MBNL1-poly(CUG) RNA binding | Muscleblind-like protein 1 (Homo sapiens), Q9NR56 | TR-FRET MBNL1-His/biotin-(CUG)12 binding, 665/545 ratio | Potency, µM (top dose mostly 57.5 µM), for inactives: at the top dose activity change, negative = inhibition, usual class: inhibitors | 280,000 compounds, 0.036% hits; active = well fitted inhibition curve with a large enough effect in the signal ratio, with a control signal flat, not every such curve was filed as active; inconclusive = small, poorly fitted or top-dose-only effect, or effect the other way, or a change in a side signal; inactive = no such curve, though single readings can be large or run the other way; the % refers to the signal ratio; note: potency is the fitted concentration of half-maximal effect; % is set by controls: 0 for no effect and ±100 for the full control effect
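MBNL1-His + Biotin-(CUG)12, cpd titration 92 nM–58 uM; Tb anti-His Ab 0.055 ng/ul, SA-XL665 5 nM (final); 60 min RT; ratiometric 665/545 nm, Ex 340 nm; normalized to buffer and full-complex controls.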
A-T KAP1 phos: qHTS Assay for Identifying a Potential Treatment of Ataxia-Telangiectasia; F2112 A-T fibroblasts, KAP-1 phosphorylation AlphaLISA; neocarzinostatin DNA damage 30 min before lysis; Potency, µM (top dose mostly 57.5 µM), for inactives: top-dose activation, hits mostly activators; 320,000 compounds, 0.19% hits; AID 485349, 2010; note: potency is the fitted concentration of half-maximal effect; % of control where 0% means no effect; nearly all actives have a fitted effect of over 45% in size
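hTERT-immortalized A-T patient fibroblasts (F2112), 500 cells/well in OPTI-MEM, 1% FBS, got compounds for 60 min, then NCS for 30 min at 37C. Lysates were then assayed for phospho-KAP-1 by AlphaLISA (anti-pKAP1 donor, anti-KAP1 acceptor beads), 6 hr at 25C.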
* = called active by the depositor; ? = inconclusive; nt = no result given; [ ] = dose if it differs, or a comment. This is a sample that favours compounds with a hit; in the whole collection about 1.8% have one here. Unless noted, calls come from the whole dose curve; as a rule, active = well fitted curve in the direction sought with a large enough effect; inconclusive = small, poorly fitted or top-dose-only effect, or another doubt; inactive = no such curve, though single readings can be large; an effect the other way counts as inactive or inconclusive.

SMILES | Mito fusion act | ClpP mod | Glioma ERSR ind | TCR activator | MBNL1 CUG block | A-T KAP1 phos
COC(=O)c1ccc(CN2CCOc3ccc(CN4CCC(O)(c5cccnc5)CC4)cc3C2)cc1 | nt | nt | -3% | nt | nt | nt
CCC(C)NC(=O)CCCCCn1c(=O)[nH]c2cc(OC)c(OC)cc2c1=O (configuration not stated) | 2% | 28µM* | 2% | 0% | -2% | -4%
CCN(CC)c1ccc(/C=N/NC(=S)NCc2ccc(OC)cc2)cc1 | 25% | nt | -5% | 2%[46.1 µM] | -2% | 5%
CCOC(=O)C1=C(C)Nc2sc(C(=O)c3ccc(C)cc3)c(N)c2C1c1ccc(C(=O)OC)cc1 (configuration not stated) | 14% | 8.9µM* | 2% | -9%[46.1 µM] | 13% | 4%
Cc1noc(C)c1CC(=O)NCC1Cc2cc(-c3cccc(OC(F)(F)F)c3)ccc2O1 (configuration not stated) | nt | nt | -2% | nt | nt | nt
CCOC(=O)c1c(-c2ccccc2)oc2ccc(OCc3ccc(C)cc3)cc12 | nt | 4% | -2% | nt | nt | nt
Cc1nn(Cc2ccccc2)c(C)c1CNC(=O)CN=C1NS(=O)(=O)c2ccccc21 | -7% | 22µM* | -2% | -152% | nt | 0%
COc1cc(OC)c(NC(=O)N2CCN3CCCCC3C2)cc1Cl (configuration not stated) | nt | -1% | -1% | nt | nt | nt
Cc1c(C(=O)NCC2CC2)sc2ncnc(NCCN3CCCCC3)c12 | nt | nt | -5% | nt | nt | nt
O=C(CNC(=O)C1CCCCC1)OCc1cc(=O)oc2ccc3ccccc3c12 | 7% | 25µM* | -4% | -5%[46.1 µM] | 7% | 5%
Cn1c2ccccc2c2ncn(CCN3CCOCC3)c(=O)c21 | 1% | 32µM* | -2% | 1% | 9% | -4%
COc1ccccc1CCNc1ncnc2sc(C(=O)N3CCCC3)c(C)c12 | nt | nt | -3% | nt | nt | nt
O=C(Nc1ccc2c(c1)N(S(=O)(=O)c1cccs1)CCC2)c1c(F)cccc1F | 17% | 11µM* | -3% | 0% | nt | -1%
Cc1cc(NC(=O)NC(=O)c2ccccc2NC(=O)CN)ccc1Oc1ncc(Br)cn1 | nt | 18µM* | -3% | 1% | nt | nt
Oc1oc(-c2ccccc2)nc1/C=N/c1nccs1 | -1% | -2% | 5% | 1%[46.1 µM] | ? | -3%
Cc1nc(-c2coc3cc(O)c(C)cc3c2=O)cs1 | 2% | -25% | -11% | 0% | ? | 0%

High-throughput results deposited in PubChem by National Center for Advancing Translational Sciences (NCATS).
